In the supplement of paper PMC8975748:
Structures can show the parent of a compound that is named as a salt. ± gives the standard deviation of the averaged measurements.

How the values were obtained:
[1] = system: Saccharomyces cerevisiae BY4741 SeMeCo community; assay: mean cell size (pixel area) (pixels); higher = larger cells; details: 10 µM; 24 h; SM minimal medium
Outline: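 A four-plasmid fluorescent Saccharomyces cerevisiae BY4741 community was tested; each plasmid complements one auxotrophy and carries a fluorescent marker. An overnight preculture at OD600 = 1.0 was diluted to OD600 = 0.3, and 70 µl was added to 384-well plates acoustically predosed with drug (final 10 µM) in SM medium for 24 h. Cells were fixed with paraformaldehyde and imaged by automated confocal microscopy, with analysis in Harmony. Mean cell pixel area per well is averaged over 3 replicates. Same SeMeCo high-content imaging drug screen: Selleck FDA-approved drugs at 10 µM, 24 h in SM medium, 384-well plates, 3 replicates.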

[2] = system: Saccharomyces cerevisiae BY4741 SeMeCo community; assay: z-score of prototroph abundance vs DMSO median; higher = larger share of this subpopulation than in DMSO controls; details: 10 µM; 24 h; SM minimal medium; subpopulation (auxotrophy): Prototroph
Outline: (§1)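 Cells of a Saccharomyces cerevisiae BY4741 community, carrying four plasmids that each restored one auxotrophy and encoded a distinct fluorescent protein, were pre-grown overnight to OD600 1.0 and diluted to 0.3. A 70 µl volume was added to 384-well plates acoustically predosed with library drugs (10 µM final) and grown 24 h in minimal SM medium. After paraformaldehyde fixation, automated confocal microscopy was used, with single-auxotroph fluorescent strains for thresholds and autofluorescence correction. The abundance of each subpopulation was scored as a z-score against the vehicle-well median.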

[3] = system: Saccharomyces cerevisiae BY4741 SeMeCo community; assay: z-score of subpopulation abundance vs DMSO median, subpopulation auxotrophic for M; higher = larger share of this subpopulation than in DMSO controls; details: 10 µM; 24 h; SM minimal medium; subpopulation (auxotrophy): M
Outline: as §1

[4] = system: Saccharomyces cerevisiae BY4741 SeMeCo community; assay: z-score of subpopulation abundance vs DMSO median, subpopulation auxotrophic for L; higher = larger share of this subpopulation than in DMSO controls; details: 10 µM; 24 h; SM minimal medium; subpopulation (auxotrophy): L
Outline: as §1

[5] = system: Saccharomyces cerevisiae BY4741 SeMeCo community; assay: z-score of subpopulation abundance vs DMSO median, subpopulation auxotrophic for U; higher = larger share of this subpopulation than in DMSO controls; details: 10 µM; 24 h; SM minimal medium; subpopulation (auxotrophy): U
Outline: as §1

[6] = system: Saccharomyces cerevisiae BY4741 SeMeCo community; assay: z-score of subpopulation abundance vs DMSO median, subpopulation auxotrophic for H; higher = larger share of this subpopulation than in DMSO controls; details: 10 µM; 24 h; SM minimal medium; subpopulation (auxotrophy): H
Outline: as §1

[7] = system: Saccharomyces cerevisiae BY4741 SeMeCo community; assay: z-score of subpopulation abundance vs DMSO median, subpopulation auxotrophic for LU; higher = larger share of this subpopulation than in DMSO controls; details: 10 µM; 24 h; SM minimal medium; subpopulation (auxotrophy): LU
Outline: as §1

[8] = system: Saccharomyces cerevisiae BY4741 SeMeCo community; assay: z-score of subpopulation abundance vs DMSO median, subpopulation auxotrophic for LM; higher = larger share of this subpopulation than in DMSO controls; details: 10 µM; 24 h; SM minimal medium; subpopulation (auxotrophy): LM
Outline: as §1

[9] = system: Saccharomyces cerevisiae BY4741 SeMeCo community; assay: z-score of subpopulation abundance vs DMSO median, subpopulation auxotrophic for HM; higher = larger share of this subpopulation than in DMSO controls; details: 10 µM; 24 h; SM minimal medium; subpopulation (auxotrophy): HM
Outline: as §1

[10] = system: Saccharomyces cerevisiae BY4741 SeMeCo community; assay: z-score of subpopulation abundance vs DMSO median, subpopulation auxotrophic for UM; higher = larger share of this subpopulation than in DMSO controls; details: 10 µM; 24 h; SM minimal medium; subpopulation (auxotrophy): UM
Outline: as §1

[11] = system: Saccharomyces cerevisiae BY4741 SeMeCo community; assay: z-score of subpopulation abundance vs DMSO median, subpopulation auxotrophic for HL; higher = larger share of this subpopulation than in DMSO controls; details: 10 µM; 24 h; SM minimal medium; subpopulation (auxotrophy): HL
Outline: as §1

[12] = system: Saccharomyces cerevisiae BY4741 SeMeCo community; assay: z-score of subpopulation abundance vs DMSO median, subpopulation auxotrophic for HLU; higher = larger share of this subpopulation than in DMSO controls; details: 10 µM; 24 h; SM minimal medium; subpopulation (auxotrophy): HLU
Outline: as §1

[13] = system: Saccharomyces cerevisiae BY4741 SeMeCo community; assay: z-score of subpopulation abundance vs DMSO median, subpopulation auxotrophic for HLM; higher = larger share of this subpopulation than in DMSO controls; details: 10 µM; 24 h; SM minimal medium; subpopulation (auxotrophy): HLM
Outline: as §1

[14] = system: Saccharomyces cerevisiae BY4741 SeMeCo community; assay: z-score of subpopulation abundance vs DMSO median, subpopulation auxotrophic for HUM; higher = larger share of this subpopulation than in DMSO controls; details: 10 µM; 24 h; SM minimal medium; subpopulation (auxotrophy): HUM
Outline: as §1

[15] = system: Saccharomyces cerevisiae BY4741 SeMeCo community; assay: z-score of subpopulation abundance vs DMSO median, subpopulation auxotrophic for LUM; higher = larger share of this subpopulation than in DMSO controls; details: 10 µM; 24 h; SM minimal medium; subpopulation (auxotrophy): LUM
Outline: as §1

[16] = system: Saccharomyces cerevisiae BY4741 SeMeCo community; assay: z-score of subpopulation abundance vs DMSO median, subpopulation auxotrophic for HLUM; higher = larger share of this subpopulation than in DMSO controls; details: 10 µM; 24 h; SM minimal medium; subpopulation (auxotrophy): HLUM
Outline: as §1

[17] = system: Saccharomyces cerevisiae BY4741 SeMeCo community; assay: z-score of subpopulation abundance vs DMSO median, subpopulation auxotrophic for HU; higher = larger share of this subpopulation than in DMSO controls; details: 10 µM; 24 h; SM minimal medium; subpopulation (auxotrophy): HU
Outline: as §1

Structure (SMILES) | mean cell size [1] | z-score of prototroph abundance [2] | z-score of subpopulation abundance [3] | z-score of subpopulation abundance [4] | z-score of subpopulation abundance [5] | z-score of subpopulation abundance [6] | z-score of subpopulation abundance [7] | z-score of subpopulation abundance [8] | z-score of subpopulation abundance [9] | z-score of subpopulation abundance [10] | z-score of subpopulation abundance [11] | z-score of subpopulation abundance [12] | z-score of subpopulation abundance [13] | z-score of subpopulation abundance [14] | z-score of subpopulation abundance [15] | z-score of subpopulation abundance [16] | z-score of subpopulation abundance [17]
O=c1[nH]cnc2c1ncn2[C@@H]1O[C@H](CO)[C@@H](O)[C@H]1O [Isoprinosine] | 12 ± 0.19 | 0.72 | -0.21 | -0.33 | -0.71 | 0.09 | -1.21 | 0 | -0.53 | -0.74 | -0.64 | -0.46 | -0.33 | -0.24 | -0.5 | -0.65 | –
CCn1cc(C(=O)O)c(=O)c2cc(F)c(N3CCN(C)CC3)cc21 [Pefloxacin Mesylate] | 12.48 ± 0.059 | 0.1 | -0.16 | -0.33 | – | -0.3 | -0.06 | 0 | 0.05 | -0.04 | 0 | -0.54 | -0.1 | -0.57 | – | -0.95 | -0.36
CC[C@H]1OC(=O)C[C@@H](O)[C@H](C)[C@@H](O[C@@H]2O[C@H](C)[C@@H](O[C@H]3C[C@@](C)(O)[C@@H](O)[C@H](C)O3)[C@H](N(C)C)[C@H]2O)[C@@H](CC=O)C[C@@H](C)C(=O)/C=C/C(C)=C/[C@@H]1CO[C@@H]1O[C@H](C)[C@@H](O)[C@@H](OC)[C@H]1OC [Tylosin] | 12.16 ± 0.07 | -1.25 | -0.28 | 1.29 | 0.25 | 2.22 | 0.45 | 1.45 | 0.74 | 0.88 | 2.73 | 0.34 | 0.99 | 1.06 | 1.17 | 0.01 | –
O=C1[C@H]2CCCC[C@H]2C(=O)N1CCCCN1CCN(c2nsc3ccccc23)CC1 [Perospirone hydrochloride] | 12.5 ± 0.18 | 0.14 | -0.63 | 0.16 | – | -0.14 | 0.24 | -0.76 | -0.27 | -0.02 | -0.17 | 0.2 | 0.02 | -0.23 | 0.12 | -0.08 | –
C=C[C@]1(C)C[C@@H](OC(=O)CS[C@@H]2C[C@H]3CC[C@@H](C2)N3C)[C@]2(C)[C@H](C)CC[C@]3(CCC(=O)[C@H]32)[C@@H](C)[C@@H]1O [Retapamulin] | 12.42 ± 0.093 | -0.09 | -0.9 | -0.16 | 0.79 | -0.84 | 1.21 | 0.32 | -0.99 | – | -0.57 | 0.45 | -0.52 | 0.06 | 0.62 | 0.65 | –
C[C@H]1[C@H](NC(=O)/C(=N\OC(C)(C)C(=O)O)c2csc(N)n2)C(=O)N1S(=O)(=O)O [Aztreonam] | 12.5 ± 0.18 | -0.5 | 0.26 | 0.74 | – | -0.29 | 0.39 | 0.99 | 0.36 | 0.13 | 0.25 | 0.52 | 1.34 | -0.1 | – | 0.34 | -0.08
Cn1c(=O)c2[nH]cnc2n(C)c1=O [Aminophylline] | 12.5 ± 0.19 | -0.44 | 0.43 | 0.83 | 0.26 | -0.41 | 1.06 | 0.92 | 0.42 | 0.33 | 0.54 | -0.5 | -0.27 | 0.11 | – | -0.29 | –
CCS(=O)(=O)CCn1c([N+](=O)[O-])cnc1C [Tinidazole] | 12.26 ± 0.046 | 0.58 | -0.75 | 0.1 | 0.56 | -1.03 | 0.29 | 0.29 | -1.1 | -0.43 | -0.55 | 0.09 | -1.15 | -0.47 | -0.2 | -0.4 | –
CC(N)C12CC3CC(CC(C3)C1)C2 (stereo unspecified) [Rimantadine] | 12.5 ± 0.14 | – | 0.39 | 0.04 | – | 0.34 | 0.71 | 0.09 | 0.19 | 1.1 | -0.19 | 0.68 | 0.47 | 0.67 | 0.08 | -0.32 | 1.15
CO[C@H]1C[C@@H]2CC[C@@H](C)[C@@](O)(O2)C(=O)C(=O)N2CCCC[C@H]2C(=O)O[C@H]([C@H](C)C[C@@H]2CC[C@@H](OCCO)[C@H](OC)C2)CC(=O)[C@H](C)/C=C(\C)[C@@H](O)[C@@H](OC)C(=O)[C@H](C)C[C@H](C)/C=C/C=C/C=C/1C [Everolimus (RAD001)] | 14.17 ± 0.11 | -18.1 | -1.38 | -0.87 | 2.5 | 15.9 | 2.59 | 4.3 | 22.4 | 12.8 | 12.2 | 22.9 | 19 | 32.4 | 12.4 | – | 27.1
c1ccc2[nH]c(-c3cscn3)nc2c1 [Thiabendazole] | 12.3 ± 0.24 | 0.41 | 0.77 | -0.23 | -0.7 | -0.52 | -0.61 | 0.06 | -0.37 | -0.41 | -0.01 | -0.4 | -0.38 | 0.33 | 0.16 | -0.43 | –
C[C@@H]1C/C=C/C=C/C=C/C=C/[C@H](O[C@@H]2O[C@H](C)[C@@H](O)[C@H](N)[C@@H]2O)C[C@@H]2O[C@](O)(C[C@@H](O)C[C@H]3O[C@@H]3/C=C/C(=O)O1)C[C@H](O)[C@H]2C(=O)O [Natamycin] | 12.31 ± 0.094 | -16.3 | -8.99 | 1.74 | 4.12 | 12.5 | 8.63 | 2.04 | 8.62 | 9.97 | 22.5 | 22.7 | 38.1 | 25.6 | 14.5 | 40.5 | –
O=C(O[C@@H]1C[C@@H]2C[C@H]3C[C@H](C1)N2CC3=O)c1c[nH]c2ccccc12 [Dolasetron Mesylate] | 12.18 ± 0.11 | -0.86 | 0.81 | -0.52 | – | -0.55 | 1.19 | 0.31 | 1.09 | 1.07 | 0 | 0.01 | 0.35 | 0.41 | 0.21 | -0.07 | –
